Experiment [1] is described as follows: NCI Yeast Anticancer Drug Screen. Data for the rad50 strain (AID 155).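 Further: 0% = growth of vehicle-only cultures of the same strain.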 The following applies: S. cerevisiae rad50 strain growth inhibition; at 50.0 µM; hits give high values. The gist of the method:
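Cells are treated with compound, grown, and their growth is then scored against vehicle-only cultures of the same repair-deficient yeast strain.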

The nature of experiment [2]: NCI Yeast Anticancer Drug Screen. Data for the mec2-1 strain (AID 157). The settings on record: S. cerevisiae mec2-1 strain, at 50.0 µM, hits give high values. Summed up:
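Mutant yeast (mec2-1) grown with compound; growth inhibition relative to vehicle control reported.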

Experiment [3] is described as follows: NCI Yeast Anticancer Drug Screen. Data for the sgs1 mgt1 strain (AID 161).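 Further: 0% = growth of cultures given vehicle only.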 The following applies: S. cerevisiae sgs1 mgt1 strain, at 50.0 µM, hits give high values. The gist of the method: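 Percent growth inhibition was derived by comparing compound-exposed mutant yeast with vehicle-exposed cultures. The strain carries alterations in DNA damage repair.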
Experiment [4] in a line: NCI Yeast Anticancer Drug Screen. Data for the cln2 rad14 strain (AID 165).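 Further: 0% = growth equal to vehicle treated cultures.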 The following applies: S. cerevisiae cln2 rad14 strain, at 50.0 µM, hits give high values. Summed up: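 Readout is yeast growth inhibition versus vehicle-treated controls, using a strain with cln2 and rad14 alterations exposed to compound.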
Experiment [5] can be described thus: NCI Yeast Anticancer Drug Screen. Data for the bub3 strain (AID 167). The following applies: S. cerevisiae bub3 mutant strain, at 50.0 µM, hits give high values. The gist of the method: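 Part of a panel of yeast mutants defective in DNA damage repair or cell cycle regulation. Each strain is grown with compound, and inhibition is calculated relative to solvent-treated cultures.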

A short description of experiment [6]: NCI Yeast Anticancer Drug Screen. Data for the mlh1 rad18 strain (AID 175). The settings on record: S. cerevisiae mlh1 rad18 strain growth inhibition; at 50.0 µM; hits give high values. Summed up: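 Genetically defined yeast (DNA repair-deficient) exposed to compounds; growth inhibition determined relative to vehicle.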

Molecules are shown by their SMILES. The panel holds about 79,000 compounds, 15% with a hit somewhere; the sample as a whole holds those more often. Unmarked numbers belong to inactive results. Active and inactive are the calls of the source. No stated cut-off is given here; in the data, active means growth inhibition above about 70%; inactive means the rest.

With `C=CC[N+](CC)(CC)CC`, the growth inhibition in experiment [1] was 12.3%; in experiment [2], -0.45%; in experiment [3], 2.35%; in experiment [4], 12.3%; in experiment [5], 19.4%; in experiment [6], 13.3%.
As to `COc1ccc(C2=C(N)c3c(Cl)cccc3C2=O)cc1`, the growth inhibition is 6.35% in experiment [1]; 3.4% in experiment [2]; 30.2% in experiment [3]; 14.8% in experiment [4]; 21.5% in experiment [5]; -58.2% in experiment [6].
Regarding `CCC[C@H]1C(=O)N=C(N)N1C(=O)OCc1ccccc1`, the growth inhibition is 0.9% in experiment [1]; 2.9% in experiment [2]; -5.5% in experiment [3]; -28.3% in experiment [4]; -3.3% in experiment [5]; -7% in experiment [6].
As for `CC1COCOC1c1ccc2c(c1)OCO2` (configuration not stated), the growth inhibition in experiment [1] is 17.6%; in experiment [2], 4%; in experiment [3], 6%; in experiment [4], 9.45%; in experiment [5] it was -9.45%; in experiment [6], -15.8%.
On to `O=C1CCCC2=C1CC1=C(CCCC1=O)N2c1ccc([N+](=O)[O-])cc1`, for which the growth inhibition in experiment [1] is -35.8%; in experiment [2], -30.1%; in experiment [3], -42%; in experiment [4], -10.3%; in experiment [5], 0.45%; in experiment [6] it was -19.3%.
Consider `O=C(Nc1cccc2c(NC(=O)N3CCCCC3)cccc12)N1CCCCC1`, for which the growth inhibition in experiment [1] was -16.2%; in experiment [2] it was -26.2%; in experiment [3], 1.25%; in experiment [4], 4.1%; in experiment [5] it was 9.55%; in experiment [6], 2.8%.
`CCOP(=O)(OCC)OC1CC(n2cc(C)c(=O)n(C)c2=O)OC1CO[Si](C)(C)C(C)(C)C` (configuration not stated): the growth inhibition in experiment [1] was 19.1%; in experiment [2] it was 1.5%; in experiment [3], 25.9%; in experiment [4] it was 17.6%; in experiment [5], 20.9%; in experiment [6], -12.7%.
Take `CNC(=O)/C(=C\c1ccccc1)NC(C)=O`: the growth inhibition in experiment [1] is 9%; in experiment [2] it was -13.6%; in experiment [3] it was 6%; in experiment [4], -54.7%; in experiment [5], 17.9%; in experiment [6], -25.1%.
On to `CC(=O)OCCn1c2ccccc2nc2cc3c(cc21)c(Cl)c(=O)c1ccccc13`, for which the growth inhibition was 29.6% in experiment [1]; 14.3% in experiment [2]; 21.1% in experiment [3]; 25.6% in experiment [4]; -1.6% in experiment [5]; 13.4% in experiment [6].
As for `CCC[C@@H]1CCCC[C@H]1C`, the growth inhibition in experiment [1] is 0.55%; in experiment [2], -1.95%; in experiment [3] it was -5.3%; in experiment [4], -2.2%; in experiment [5], -14.2%; in experiment [6] it was 0.5%.
For `CCCCN(CCCC)c1ccc(N=C(C#N)c2ccc(N(CCCC)CCCC)cc2)cc1`, the growth inhibition was -21.4% in experiment [1]; -14.2% in experiment [2]; 14% in experiment [3]; -38.8% in experiment [4]; -3% in experiment [5]; 19.5% in experiment [6].
With `Cc1cc(N=Nc2ccc(N=Nc3ccc(S(=O)(=O)O)cc3)cc2)cc(C(=O)O)c1O`, the growth inhibition was 12% in experiment [1]; -9.4% in experiment [2]; -2.85% in experiment [3]; -8% in experiment [4]; -19.7% in experiment [5]; 4.25% in experiment [6].
In the case of `C[C@]12CC[C@@H]3c4ccc(O)cc4CC[C@H]3[C@@H]1CC[C@@H]2OP(=O)(O)O`, the growth inhibition in experiment [1] was -0.15%; in experiment [2], -9.95%; in experiment [3], -37.1%; in experiment [4] it was -27.4%; in experiment [5], -6.45%; in experiment [6], -16.6%.
For the compound `O=c1n(CCO)nc2n1CCCN2`, the growth inhibition in experiment [1] is 7.3%; in experiment [2], 10.9%; in experiment [3] it was 7.2%; in experiment [4], -15.8%; in experiment [5], 7.5%; in experiment [6], 5.6%.
Take `Cc1cc(NS(=O)(=O)c2ccc(NC(=O)c3cccc4c(N)c5ccccc5nc34)cc2)no1`: the growth inhibition in experiment [1] was 34.1%; in experiment [2] it was 14.9%; in experiment [3], 29.3%; in experiment [4], 39.5%; in experiment [5], 3.85%; in experiment [6] it was 37%.
As to `S=c1[nH]c(=S)c2nnn(-c3ccccc3)c2[nH]1`, the growth inhibition in experiment [1] was -47%; in experiment [2] it was -38%; in experiment [3], -31.5%; in experiment [4], -25.9%; in experiment [5], -47.9%; in experiment [6], -34%.
`C1CCC2(CCC34CCCCC3CCCC4)CCCCC2C1` (configuration not stated): the growth inhibition in experiment [1] is 99.5% (active); in experiment [2], 99.7% (active); in experiment [3], 99.5% (active); in experiment [4] it was 99.3% (active); in experiment [5] it was 99.5% (active); in experiment [6], 98.2% (active).
Take `COc1ccc(C2CN=NN2c2ccc([N+](=O)[O-])cc2)cc1` (configuration not stated): the growth inhibition in experiment [1] was -18.4%; in experiment [2] it was -16.6%; in experiment [3], -9.15%; in experiment [4], 28.2%; in experiment [5] it was 46.1%; in experiment [6], -18%.
As for `Cc1cc(O)c(C(c2ccc3c(c2)OCO3)c2c(O)cc(C)[nH]c2=O)c(=O)[nH]1`, the growth inhibition in experiment [1] was 31.1%; in experiment [2], 17.2%; in experiment [3] it was -4.35%; in experiment [4] it was -1.1%; in experiment [5] it was 0%; in experiment [6], -34%.
On to `C=C(C)C(=O)N1c2ccc(OC)cc2CC1C(=O)OCC` (configuration not stated), for which the growth inhibition in experiment [1] was -1.6%; in experiment [2] it was 16.6%; in experiment [3] it was 7.05%; in experiment [4], 12.8%; in experiment [5], 15.8%; in experiment [6] it was 4.55%.
Turning to `O=C(/C=C/c1ccc(O)cc1)c1cc(O)cc(O)c1`, the growth inhibition in experiment [1] was 16.9%; in experiment [2] it was 5.05%; in experiment [3] it was 2%; in experiment [4] it was -8.95%; in experiment [5] it was -4.1%; in experiment [6], 13.8%.
Regarding `CCOC(=O)C1C(NNC(N)=O)CN(C(=O)OCC)C1C(=O)OCC` (configuration not stated), the growth inhibition was -9.2% in experiment [1]; -5.8% in experiment [2]; -15.9% in experiment [3]; 0.4% in experiment [4]; 8.45% in experiment [5]; 10.4% in experiment [6].
Consider `CCCCN(CCCC)c1ccc(S(=O)(=O)c2ccc(N(CCCC)CCCC)cc2)cc1`, for which the growth inhibition in experiment [1] was 19.1%; in experiment [2] it was 4.95%; in experiment [3], 9.4%; in experiment [4], 30.4%; in experiment [5], -2.35%; in experiment [6], 18.6%.
Consider `O=S(=O)(O)CO`, for which the growth inhibition is 16.9% in experiment [1]; 4.6% in experiment [2]; 26% in experiment [3]; 7.35% in experiment [4]; -7.7% in experiment [5]; 20.4% in experiment [6].
Consider `O=c1[nH]nc(-c2ccccc2)n1-c1ccncc1`, for which the growth inhibition in experiment [1] is -4.65%; in experiment [2], 0.3%; in experiment [3], -6.45%; in experiment [4], -4.65%; in experiment [5], 12.7%; in experiment [6], 0.65%.
In the case of `OCCN(/N=C\c1ccc2ccccc2c1)C1=NCCN1`, the growth inhibition in experiment [1] is 15.3%; in experiment [2] it was 6.25%; in experiment [3], -22.1%; in experiment [4], -28.2%; in experiment [5], -2.5%; in experiment [6] it was 5.2%.
Consider `S=C(NCc1ccc(Cl)cc1Cl)Nc1ccccc1`, for which the growth inhibition in experiment [1] is 23.1%; in experiment [2], 73% (active); in experiment [3], 75.8% (active); in experiment [4], -1.8%; in experiment [5] it was 64.7%; in experiment [6], 72.5% (active).
As for `CN1CCC(CNc2ccccc2)CC1`, the growth inhibition in experiment [1] is 3.6%; in experiment [2], -0.5%; in experiment [3] it was 6.05%; in experiment [4], -20.5%; in experiment [5] it was 14.5%; in experiment [6], 3.45%.
Turning to `NCCCOC12CC3CC(CC(C3)C1)C2`, the growth inhibition is 6.1% in experiment [1]; -4.05% in experiment [2]; 38.8% in experiment [3]; -50.4% in experiment [4]; 7.6% in experiment [5]; 15.8% in experiment [6].
Turning to `O=C(O)C1CSC2(CCCC2)N1` (configuration not stated), the growth inhibition in experiment [1] was 16.6%; in experiment [2], 4.15%; in experiment [3], 12.1%; in experiment [4], 4.35%; in experiment [5], 5.7%; in experiment [6] it was -1.6%.
Turning to `O=[N+]([O-])c1ccc(OS(=O)(=O)O)cc1`, the growth inhibition in experiment [1] is 17.8%; in experiment [2], 4.45%; in experiment [3] it was 20.5%; in experiment [4], -9.85%; in experiment [5], -4.1%; in experiment [6], 8.55%.
As to `N#CC(C(=N/NC(N)=S)/C(=N/NC(N)=S)C(C#N)c1ccc(Cl)cc1)c1ccc(Cl)cc1` (configuration not stated), the growth inhibition in experiment [1] was -16.9%; in experiment [2], -19.8%; in experiment [3], -23.9%; in experiment [4], -6.85%; in experiment [5] it was -4.95%; in experiment [6] it was -13.1%.
With `CCOC(=O)C1=NC(c2ccccc2)(c2ccccc2)OC1=C(Cl)Cl`, the growth inhibition in experiment [1] is 0.8%; in experiment [2], -16.4%; in experiment [3], -0.2%; in experiment [4], 19.8%; in experiment [5], -11.4%; in experiment [6], -10.5%.
In the case of `C=CCNC(=S)/N=C/C(C(=O)Nc1ccc(Cl)cc1)=C(\C)O`, the growth inhibition in experiment [1] is -34.1%; in experiment [2], -10.1%; in experiment [3], -30.2%; in experiment [4], 6.6%; in experiment [5], -16.8%; in experiment [6], -12.8%.
In the case of `O=S(=O)(c1ccccc1)N1CCC1c1ccccc1` (configuration not stated), the growth inhibition in experiment [1] is -11.3%; in experiment [2] it was -3.9%; in experiment [3], -8.8%; in experiment [4], 21.9%; in experiment [5] it was 9.3%; in experiment [6], 0.8%.
`Cc1ncc([N+](=O)[O-])n1CCNC(=O)CCC(=O)NCCCn1ccnc1[N+](=O)[O-]`: the growth inhibition in experiment [1] was -16.1%; in experiment [2], -22.9%; in experiment [3], -1.45%; in experiment [4] it was 21.7%; in experiment [5] it was -31.8%; in experiment [6], 14.9%.
As to `CC(=O)Nc1ccc(C2CCCC2)cc1Br`, the growth inhibition in experiment [1] is -3.05%; in experiment [2], -2.15%; in experiment [3] it was 0%; in experiment [4] it was -39.8%; in experiment [5] it was -12.2%; in experiment [6], -4.45%.
